GPR151 activ: human GPR151 activation | PathHunter beta-arrestin GPR151 cells, luminescence | actives 1% (n = 650,000) | AID 1508602 | activation, % at 11.2 µM; in the data active = activation above about 4.9%;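 note: 0% = median of compound wells and 100% = cells with positive control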
Target sequence (Q8TDV0 whole entry, looked up): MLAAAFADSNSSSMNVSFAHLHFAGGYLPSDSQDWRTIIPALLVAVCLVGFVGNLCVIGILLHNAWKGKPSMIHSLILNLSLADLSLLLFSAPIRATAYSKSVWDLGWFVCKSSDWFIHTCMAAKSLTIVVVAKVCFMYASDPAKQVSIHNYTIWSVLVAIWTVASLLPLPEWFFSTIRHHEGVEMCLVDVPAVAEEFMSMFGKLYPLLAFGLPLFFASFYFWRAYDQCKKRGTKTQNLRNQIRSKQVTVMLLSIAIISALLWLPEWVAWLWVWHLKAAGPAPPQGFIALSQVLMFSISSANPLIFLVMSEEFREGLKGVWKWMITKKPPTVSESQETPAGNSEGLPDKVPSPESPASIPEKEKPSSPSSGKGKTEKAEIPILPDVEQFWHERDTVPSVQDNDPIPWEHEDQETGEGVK
FBW7 act: activators of human E3 ligase FBW7; AlphaScreen FBW7–phospho-cyclin E peptide binding, activator screen; AID 1259310; Q969H0; actives 0.13% (n = 650,000); normalized activity (activation), % at 26.1 µM; in the data active = normalized activity above about 1.9%;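 note: purified mutant Fbw7 with reduced substrate affinity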
MITF inh: human MITF inhibition, primary screen. AlphaScreen MITF homodimerization, bead proximity signal. actives 0.91% (n = 650,000). AID 1259374. O75030. inhibition, % at 2.6 µM; in the data active = inhibition above about 50%;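 note: 0% = vehicle wells with protein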
TEAD-YAP inh: TEAD-YAP interaction inhibition. HEK-TIYL cells, TEAD-Gal4/YAP UAS-luciferase luminescence. inhibition, % at 9.12 µM. actives 1.4% (n = 640,000). AID 1259422; in the data active = inhibition above about 32%;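 note: 0% = median of test compound wells and 100% = reference inhibitor wells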
GPR151 confirm: human GPR151 activation, confirmation screen; AID 1508609; activation, % at 11.2 µM; GPR151 PathHunter beta-arrestin cells, luminescence, 90 min; % of EA-reagent control over plate median; shares compounds with GPR151 activ; 6,700 tested, under 10 active;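 active = mean percent activation across replicates above the confirmation screen cutoff of 4.91%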
GPR119 ag: GPR119 activation, counter-screen for GPR151 activators; shares compounds with GPR151 activ; GPR119 PathHunter beta-arrestin cells, luminescence, 90 min; 0 = compound-well median, 100 = enzyme-acceptor control; activation, % at 11.2 µM; actives 0.3% (n = 6,700);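 active = mean percent activation in the counterscreen above 29.09%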;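 note: counterscreen on off-target GPR119 to flag nonselective hits from the GPR151 activator screen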
* = called active by the depositor; · = not tested or not shown; ! = not active in a repeat. Only some compounds are listed: those with a hit (about 3.5% of all), similar ones and a draw of the others.

SMILES | GPR151 activ | FBW7 act | MITF inh | TEAD-YAP inh | GPR151 confirm | GPR119 ag
COc1ccc(C(=O)OC2CC3CCC(C2)N3)cc1OC (configuration not stated) | 0 | 0 | 8 | 17 | · | ·
CCOc1ccc(-n2c(/C=C/c3ccccc3)nc3ccccc3c2=O)cc1 | 6.9* | 0 | -4 | 13 | 0 | -6
C[C@H]1OC[C@@H](C[N+](C)(C)C)O1 | -1 | 0 | 3 | 2 | · | ·
O=[N+]([O-])/C=C/c1ccccc1OCc1ccc(F)cc1 | -1 | 1 | 13 | -8 | · | ·
C=CCOC(=O)C1C2NC(=S)N(c3cccc(Cl)c3)C1(C)Oc1ccccc12 (configuration not stated) | 10.0* | 0 | -4 | -7 | 0 | 2
N=C1c2ccccc2CN1CCCN1CCOCC1 | 1 | 0 | 4 | 7 | · | ·
Cc1[nH]c2ccc([N+](=O)[O-])cc2c1CCN | -1 | 0 | 19 | 13 | · | ·
CCCN(CCC)[C@@H]1CCc2c(F)ccc(O)c2C1 | 8.5*! | 0 | 11 | 6 | -1 | -7
CCN(CC)c1ccc(C=C(C#N)C#N)cc1 | 0 | 1 | 5 | 28 | · | ·
CC(Cc1cccnc1)NCc1c(C(=O)N2CCCCCCC2)nc2ccc(Cl)cn12 (configuration not stated) | 5.0* | 0 | -5 | -10 | 0 | -2
COc1cccc(CN2CCN(CCO)CC2)c1 | -1 | 0 | 1 | -8 | · | ·
N#CCC(=O)NN1Cc2ccccc2C1=N | 6.8* | 0 | -4 | 1 | 0 | 8
CCN1CCN(Cc2cc(Br)cc(OC)c2O)CC1 | 6.6* | 0 | 31 | -2 | 0 | -1
CC(C)CNc1cc(N2CCNCC2)ccc1[N+](=O)[O-] | -1 | 0 | 10 | 12 | · | ·
COc1ccc(CCNCc2cccc(F)c2)cc1 | -1 | 0 | 18 | -6 | · | ·
CCN1CC2(COC)CC[C@H](O)C34C5C[C@@H]6C(OC)C[C@@](O)(C5[C@H]6OC(C)=O)[C@@H](CC23)[C@@H]14 (some centres not stated) | 5.4* | 0 | -1 | 3 | 0 | 8
C=CCOc1ccccc1/C=C/[N+](=O)[O-] | 7.3* | 0 | -5 | -1 | 0 | 6
O=C1NC(=O)C2(OC(=O)C(=O)/C2=C(/O)c2ccccc2)C(=O)N1 | 0 | 0 | 16 | 0 | · | ·
N#Cc1ccc(NC(=O)CSc2ccc(F)cc2)cc1Cl | 0 | 0 | 5 | -3 | · | ·
CC(C)C(=O)Nc1ccc(S(=O)(=O)N2CC3CC(C2)c2cccc(=O)n2C3)cc1 (configuration not stated) | 13* | 0 | 8 | 2 | 0 | 9
CCCCCCCCCCCCCCCC[n+]1ccccc1 | 5.0* | 0 | -7 | 60* | 2 | 13
CCC(=O)N(Cc1ccc(S(C)(=O)=O)cc1)C1CCN(Cc2ccccc2)CC1 | -1 | 0 | 13 | 6 | · | ·
CC1(c2ccc3ccccc3c2)NC(=O)N(CC(=O)Nc2ccc(C#N)c(Cl)c2)C1=O (configuration not stated) | 0 | 0 | 9 | 1 | · | ·
Cc1c(C(=O)c2ccc3ccccc3c2)c2cccc3c2n1[C@H](CN1CCOCC1)CO3 | 5.4* | 1 | 10 | · | 1 | -9
C[C@H]1CC[C@@H]2[C@@H](C)[C@H]3[C@H](CC4[C@@H]5CC=C6CC(O[C@@H]7O[C@H](CO)C(O[C@@H]8O[C@@H](C)[C@H](O)[C@@H](O)[C@H]8O)[C@H](O)[C@H]7O[C@@H]7O[C@@H](C)[C@H](O)[C@@H](O)[C@H]7O)CC[C@]6(C)[C@H]5CC[C@@]43C)N2C1 (some centres not stated) | 7.2* | 0 | 11 | -12 | 3 | 18
SMILES | GPR151 activ | FBW7 act | MITF inh | TEAD-YAP inh | GPR151 confirm | GPR119 ag
N#Cc1ccc(NC(=O)c2ncoc2-c2cccc(Cl)c2)cc1Cl | 1 | 0 | 1 | -4 | · | ·
CC(=O)c1ccc(OCC(=O)N2CCCC(N(C)CCc3ccccc3)C2)cc1 (configuration not stated) | 5.0* | 0 | 19 | -2 | 1 | 5
CCCCNC(=O)N1c2ccc(C)cc2C2CN(C)CCC21 (configuration not stated) | 5.9* | 0 | -2 | 5 | -1 | 6
CCOC(=O)C1C2NC(=S)N(c3ccccc3)C1(C)Oc1ccccc12 (configuration not stated) | 1 | 0 | 24 | -4 | · | ·
O=c1c2ccccc2nc(/C=C/c2ccccc2)n1-c1ccc(Cl)cc1 | 4.9* | 0 | -19 | 12 | 0 | -6
CC(=O)NC1(c2ccccc2)CC(C)N(C)CC1C (configuration not stated) | 5.0* | 0 | -27 | 7 | 0 | 7
N#Cc1ccc(NC(=O)CN2c3cccc4cccc(c34)S2(=O)=O)cc1Cl | 5.2* | 1 | 19 | 17 | 1 | -3
O=c1cccc2n1CC1CC2CN(C(=S)Nc2ccccc2)C1 (configuration not stated) | -2 | 1 | 4 | 10 | · | ·
COc1ccc(C(=O)O)cc1OC | 5.7* | 0 | -17 | -8 | 0 | 6
O=C(C[N+]12CCN(CC1)CC2)N1c2ccccc2Sc2ccccc21 | 0 | 0 | -3 | -2 | · | ·
CN1CCN(Cc2cccc(Cl)n2)CC1 | 0 | 0 | -1 | 1 | · | ·
Cc1cccn2c(CNC(C)Cc3cccnc3)c(C(=O)N3CCCCC3)nc12 (configuration not stated) | -1 | 0 | 1 | 0 | · | ·
CCN1CCN(c2ccc([N+](=O)[O-])cc2)CC1 | 2 | 0 | 2 | -4 | · | ·
CCCCCC(=O)N1c2ccc(C)cc2C2CN(C)CCC21 (configuration not stated) | -1 | 0 | 4 | 9 | · | ·
Cc1ccc(N2C(=O)NC(=O)/C(=C/c3cccc(O)c3)C2=O)cc1 | 0 | 0 | 9 | 10 | · | ·
CC(=O)Nc1ccc(S(=O)(=O)N2CC3CC(C2)c2cccc(=O)n2C3)cc1 (configuration not stated) | 1 | 0 | -10 | -8 | · | ·
CC1=NCCc2c1[nH]c1cc(O)ccc21 | 5.0*! | 0 | -3 | 6 | 3 | 1
N#CC(C#N)=Cc1ccc(N2CCCCC2)cc1 | -1 | 1 | 9 | 24 | · | ·
C[C@@H]1O[C@H](C[N+](C)(C)C)C[C@H]1O | 5.9*! | 0 | -1 | 5 | 0 | 6
O=c1c2ccccc2nc(/C=C/c2ccccc2)n1-c1ccccc1 | 0 | 0 | 6 | -4 | · | ·
CCOP(=O)(OCC)N1CC=C(C)CC1(C(=O)OC)C(F)(F)F (configuration not stated) | -1 | 0 | 13 | 17 | · | ·
C[C@H]1C/C=C/[C@H]2[C@@H]3O[C@]3(C)[C@@H](C)[C@H]3[C@H](Cc4ccccc4)NC(=O)[C@]32OC(=O)O/C=C/[C@](C)(O)C1=O | 11* | 0 | 12 | -2 | 0 | -5

Screens (PubChem BioAssay)
